Source: the supplement of paper PMC8975748
Counter-ions that a name gives are not always drawn. ± gives the standard deviation of the averaged measurements.

Legend:
[1] = test system: Saccharomyces cerevisiae BY4741 SeMeCo community; assay: mean cell size (pixel area) (pixels); higher = larger cells; conditions: 10 µM; 24 h; SM minimal medium
In short: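 Harmony analysis of automated confocal images of paraformaldehyde-fixed yeast gave the mean cell pixel area per well. The yeast was a Saccharomyces cerevisiae BY4741 community carrying four plasmids, each with a fluorescent marker and each complementing one auxotrophy, incubated for 24 h in SM medium containing drug at a final 10 µM in 384-well plates. Results are averaged over 3 replicates. Same SeMeCo high-content imaging drug screen: Selleck FDA-approved drugs at 10 µM, 24 h in SM medium, 384-well plates, 3 replicates.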

[2] = test system: Saccharomyces cerevisiae BY4741 SeMeCo community; assay: z-score of prototroph abundance vs DMSO median; higher = larger share of this subpopulation than in DMSO controls; conditions: 10 µM; 24 h; SM minimal medium; subpopulation (auxotrophy): Prototroph
In short: (§1)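 A community of Saccharomyces cerevisiae BY4741 was built from four plasmids that each restored one auxotrophy and encoded a distinct fluorescent protein. Pre-grown overnight to OD600 1.0 and diluted to 0.3, it was dispensed at 70 µl into 384-well plates acoustically predosed with library drugs for a final 10 µM, and grown 24 h in minimal SM medium. Cells were then paraformaldehyde-fixed and imaged by automated confocal microscopy. Thresholds and autofluorescence correction came from single-auxotroph fluorescent strains, and each subpopulation's abundance was scored as a z-score relative to the vehicle-well median.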

[3] = test system: Saccharomyces cerevisiae BY4741 SeMeCo community; assay: z-score of subpopulation abundance vs DMSO median, subpopulation auxotrophic for M; higher = larger share of this subpopulation than in DMSO controls; conditions: 10 µM; 24 h; SM minimal medium; subpopulation (auxotrophy): M
In short: as §1

[4] = test system: Saccharomyces cerevisiae BY4741 SeMeCo community; assay: z-score of subpopulation abundance vs DMSO median, subpopulation auxotrophic for L; higher = larger share of this subpopulation than in DMSO controls; conditions: 10 µM; 24 h; SM minimal medium; subpopulation (auxotrophy): L
In short: as §1

[5] = test system: Saccharomyces cerevisiae BY4741 SeMeCo community; assay: z-score of subpopulation abundance vs DMSO median, subpopulation auxotrophic for U; higher = larger share of this subpopulation than in DMSO controls; conditions: 10 µM; 24 h; SM minimal medium; subpopulation (auxotrophy): U
In short: as §1

[6] = test system: Saccharomyces cerevisiae BY4741 SeMeCo community; assay: z-score of subpopulation abundance vs DMSO median, subpopulation auxotrophic for H; higher = larger share of this subpopulation than in DMSO controls; conditions: 10 µM; 24 h; SM minimal medium; subpopulation (auxotrophy): H
In short: as §1

[7] = test system: Saccharomyces cerevisiae BY4741 SeMeCo community; assay: z-score of subpopulation abundance vs DMSO median, subpopulation auxotrophic for LU; higher = larger share of this subpopulation than in DMSO controls; conditions: 10 µM; 24 h; SM minimal medium; subpopulation (auxotrophy): LU
In short: as §1

[8] = test system: Saccharomyces cerevisiae BY4741 SeMeCo community; assay: z-score of subpopulation abundance vs DMSO median, subpopulation auxotrophic for LM; higher = larger share of this subpopulation than in DMSO controls; conditions: 10 µM; 24 h; SM minimal medium; subpopulation (auxotrophy): LM
In short: as §1

[9] = test system: Saccharomyces cerevisiae BY4741 SeMeCo community; assay: z-score of subpopulation abundance vs DMSO median, subpopulation auxotrophic for HM; higher = larger share of this subpopulation than in DMSO controls; conditions: 10 µM; 24 h; SM minimal medium; subpopulation (auxotrophy): HM
In short: as §1

[10] = test system: Saccharomyces cerevisiae BY4741 SeMeCo community; assay: z-score of subpopulation abundance vs DMSO median, subpopulation auxotrophic for HU; higher = larger share of this subpopulation than in DMSO controls; conditions: 10 µM; 24 h; SM minimal medium; subpopulation (auxotrophy): HU
In short: as §1

[11] = test system: Saccharomyces cerevisiae BY4741 SeMeCo community; assay: z-score of subpopulation abundance vs DMSO median, subpopulation auxotrophic for UM; higher = larger share of this subpopulation than in DMSO controls; conditions: 10 µM; 24 h; SM minimal medium; subpopulation (auxotrophy): UM
In short: as §1

[12] = test system: Saccharomyces cerevisiae BY4741 SeMeCo community; assay: z-score of subpopulation abundance vs DMSO median, subpopulation auxotrophic for HL; higher = larger share of this subpopulation than in DMSO controls; conditions: 10 µM; 24 h; SM minimal medium; subpopulation (auxotrophy): HL
In short: as §1

[13] = test system: Saccharomyces cerevisiae BY4741 SeMeCo community; assay: z-score of subpopulation abundance vs DMSO median, subpopulation auxotrophic for HLU; higher = larger share of this subpopulation than in DMSO controls; conditions: 10 µM; 24 h; SM minimal medium; subpopulation (auxotrophy): HLU
In short: as §1

[14] = test system: Saccharomyces cerevisiae BY4741 SeMeCo community; assay: z-score of subpopulation abundance vs DMSO median, subpopulation auxotrophic for HLM; higher = larger share of this subpopulation than in DMSO controls; conditions: 10 µM; 24 h; SM minimal medium; subpopulation (auxotrophy): HLM
In short: as §1

[15] = test system: Saccharomyces cerevisiae BY4741 SeMeCo community; assay: z-score of subpopulation abundance vs DMSO median, subpopulation auxotrophic for HUM; higher = larger share of this subpopulation than in DMSO controls; conditions: 10 µM; 24 h; SM minimal medium; subpopulation (auxotrophy): HUM
In short: as §1

[16] = test system: Saccharomyces cerevisiae BY4741 SeMeCo community; assay: z-score of subpopulation abundance vs DMSO median, subpopulation auxotrophic for LUM; higher = larger share of this subpopulation than in DMSO controls; conditions: 10 µM; 24 h; SM minimal medium; subpopulation (auxotrophy): LUM
In short: as §1

[17] = test system: Saccharomyces cerevisiae BY4741 SeMeCo community; assay: z-score of subpopulation abundance vs DMSO median, subpopulation auxotrophic for HLUM; higher = larger share of this subpopulation than in DMSO controls; conditions: 10 µM; 24 h; SM minimal medium; subpopulation (auxotrophy): HLUM
In short: as §1

Row | SMILES | mean cell size [1] | z-score of prototroph abundance [2] | z-score of subpopulation abundance [3] | z-score of subpopulation abundance [4] | z-score of subpopulation abundance [5] | z-score of subpopulation abundance [6] | z-score of subpopulation abundance [7] | z-score of subpopulation abundance [8] | z-score of subpopulation abundance [9] | z-score of subpopulation abundance [10] | z-score of subpopulation abundance [11] | z-score of subpopulation abundance [12] | z-score of subpopulation abundance [13] | z-score of subpopulation abundance [14] | z-score of subpopulation abundance [15] | z-score of subpopulation abundance [16] | z-score of subpopulation abundance [17]
1 | CCC(=O)O[C@@H]1CC(=O)O[C@H](C)C/C=C/C=C/[C@H](O)[C@H](C)C[C@H](CC=O)[C@H](O[C@@H]2O[C@H](C)[C@@H](O[C@H]3C[C@@](C)(O)[C@@H](OC(=O)CC)[C@H](C)O3)[C@H](N(C)C)[C@H]2O)[C@H]1OC [Midecamycin] | 12.33 ± 0.1 | -0.41 | 1.11 | -0.17 | -0.73 | 0.88 | -0.66 | 0.61 | 1.3 | 0.44 | -0.3 | 1.52 | -0.1 | 0.18 | 0.7 | -0.4 | -0.96
2 | CCCCCCCCN=c1ccn(CCCCCCCCCCn2ccc(=NCCCCCCCC)cc2)cc1 [Octenidine Dihydrochloride] | 9.029 ± 0.063 | -16.1 | -8.04 | 3.6 | 2.6 | 13.2 | 14.2 | 0.87 | 6.33 | 23.6 | 13.5 | 20 | 5.94 | 27.7 | 26.9 | 13.8 | 58.5
3 | CC[C@H](C)C[C@H](C)CCCCCCCCC(=O)N[C@H]1C[C@@H](O)[C@@H](NCCN)NC(=O)[C@@H]2[C@@H](O)CCN2C(=O)[C@H]([C@H](O)CCN)NC(=O)[C@H]([C@H](O)[C@@H](O)c2ccc(O)cc2)NC(=O)[C@@H]2C[C@@H](O)CN2C(=O)[C@H]([C@@H](C)O)NC1=O [Caspofungin Acetate] | 12.17 ± 0.068 | -12.2 | -8.37 | 5.93 | -3.79 | 31.6 | -0.13 | 1.23 | -0.2 | 8.05 | -2.51 | 51.3 | 13.9 | 45.5 | 10.8 | 5.81 | 127
4 | O=C1CN(/N=C/c2ccc(-c3ccc([N+](=O)[O-])cc3)o2)C(=O)N1 [Dantrolene sodium hemiheptahydrate] | 12.7 ± 0.17 | 1 | 3.93 | 1.44 | -4.45 | – | -1.88 | 1.95 | 1.38 | -2.96 | -3.9 | 1.61 | -1.02 | 2.77 | -1.65 | -1.33 | 0.57
5 | CCCCN(CCCC)CC(O)c1cc(Cl)cc2c1-c1ccc(Cl)cc1/C2=C/c1ccc(Cl)cc1 (configuration not stated) [Lumefantrine] | 12.4 ± 0.14 | -1 | -0.39 | -0.76 | 1.6 | 0.2 | 0.38 | -0.24 | 0.53 | 0.43 | 2.56 | -0.58 | -0.32 | -0.39 | 1.37 | 0.62 | -0.39
6 | CN(C)CC/C=C1/c2ccccc2Sc2ccc(Cl)cc21 [Chlorprothixene] | 12.2 ± 0.36 | 0.08 | 0.73 | -0.89 | 0.62 | -1 | -0.59 | 0.18 | -0.62 | 0.13 | 0.34 | -0.06 | -0.48 | -0.36 | -0.32 | -0.1 | -0.55
7 | COc1ccc(CCN(C)CCCC(C#N)(c2ccc(OC)c(OC)c2)C(C)C)cc1OC (configuration not stated) [Verapamil HCl] | 12.6 ± 0.13 | -0.19 | 1.34 | 0.1 | 0.6 | 0.46 | -0.58 | 0 | -0.27 | 0.54 | 0.03 | 0.26 | 0.26 | 0.44 | 0.05 | 0.79 | 0.13
8 | C#CCN(C)Cc1ccccc1 [Pargyline hydrochloride] | 12.7 ± 0.23 | 0.24 | -0.55 | 0.76 | 0.56 | – | 1.29 | -0.51 | -0.95 | -0.08 | -0.55 | -0.44 | 0.43 | -0.13 | 0 | 0.15 | 0.1
9 | C=C[C@]1(C)C[C@@H](OC(=O)CSC(C)(C)CNC(=O)[C@H](N)C(C)C)[C@]2(C)[C@H](C)CC[C@]3(CCC(=O)[C@H]32)[C@@H](C)[C@@H]1O [Valnemulin HCl] | 12.3 ± 0.19 | -0.65 | 0.05 | 0.38 | 0.15 | 0.85 | 0.87 | 0.54 | 0.32 | 1.22 | 0.26 | 0.85 | 1.01 | 0.18 | 0.58 | 0.67 | 0.48
10 | COc1ncnc(NS(=O)(=O)c2ccc(N)cc2)c1OC [Sulfadoxine] | 12.47 ± 0.085 | -0.71 | -0.15 | -0.42 | 1.05 | -0.14 | 0.85 | -0.89 | -0.26 | 0.53 | 0.98 | 0.34 | 0.31 | 0.02 | 1.04 | -0.34 | 0.32
11 | Nc1nc(=O)[nH]cc1F [Flucytosine] | 13.9 ± 0.19 | -10.3 | -3.75 | -1.32 | 0.5 | 17.8 | 0.49 | -4.29 | 17.8 | 8.85 | 1.6 | 13.2 | 1.33 | 35.5 | 10.3 | 4.96 | 38.3
12 | COCC(=O)Nc1cc(Sc2ccccc2)ccc1N=C(NC(=O)OC)NC(=O)OC [Febantel] | 12.3 ± 0.18 | -0.31 | 1.45 | -0.03 | -1.73 | 0.91 | -0.37 | 0.89 | 1.62 | -0.73 | -0.56 | 1.03 | -0.05 | 0.64 | -0.11 | 0.02 | -0.82
